# Laboratory results: PMC4336329 (PLoS ONE, 2015)
# The whole screen tested about 310,000 compounds, of which about 2,200 (0.71%) showed an effect of 50% or more. The effect is printed as a negative number. Many of the other results were omitted from the sample, so strong results are more common in it than they were.
# Molecular target: human ether-à-go-go-related gene (hERG) potassium channel (human, UniProt Q12809)
# Test: primary screen, population patch clamp on CHO cells stably expressing hERG; higher = less effect of the substance
# Sequence of human ether-à-go-go-related gene (hERG) potassium channel (Q12809 whole entry, looked up): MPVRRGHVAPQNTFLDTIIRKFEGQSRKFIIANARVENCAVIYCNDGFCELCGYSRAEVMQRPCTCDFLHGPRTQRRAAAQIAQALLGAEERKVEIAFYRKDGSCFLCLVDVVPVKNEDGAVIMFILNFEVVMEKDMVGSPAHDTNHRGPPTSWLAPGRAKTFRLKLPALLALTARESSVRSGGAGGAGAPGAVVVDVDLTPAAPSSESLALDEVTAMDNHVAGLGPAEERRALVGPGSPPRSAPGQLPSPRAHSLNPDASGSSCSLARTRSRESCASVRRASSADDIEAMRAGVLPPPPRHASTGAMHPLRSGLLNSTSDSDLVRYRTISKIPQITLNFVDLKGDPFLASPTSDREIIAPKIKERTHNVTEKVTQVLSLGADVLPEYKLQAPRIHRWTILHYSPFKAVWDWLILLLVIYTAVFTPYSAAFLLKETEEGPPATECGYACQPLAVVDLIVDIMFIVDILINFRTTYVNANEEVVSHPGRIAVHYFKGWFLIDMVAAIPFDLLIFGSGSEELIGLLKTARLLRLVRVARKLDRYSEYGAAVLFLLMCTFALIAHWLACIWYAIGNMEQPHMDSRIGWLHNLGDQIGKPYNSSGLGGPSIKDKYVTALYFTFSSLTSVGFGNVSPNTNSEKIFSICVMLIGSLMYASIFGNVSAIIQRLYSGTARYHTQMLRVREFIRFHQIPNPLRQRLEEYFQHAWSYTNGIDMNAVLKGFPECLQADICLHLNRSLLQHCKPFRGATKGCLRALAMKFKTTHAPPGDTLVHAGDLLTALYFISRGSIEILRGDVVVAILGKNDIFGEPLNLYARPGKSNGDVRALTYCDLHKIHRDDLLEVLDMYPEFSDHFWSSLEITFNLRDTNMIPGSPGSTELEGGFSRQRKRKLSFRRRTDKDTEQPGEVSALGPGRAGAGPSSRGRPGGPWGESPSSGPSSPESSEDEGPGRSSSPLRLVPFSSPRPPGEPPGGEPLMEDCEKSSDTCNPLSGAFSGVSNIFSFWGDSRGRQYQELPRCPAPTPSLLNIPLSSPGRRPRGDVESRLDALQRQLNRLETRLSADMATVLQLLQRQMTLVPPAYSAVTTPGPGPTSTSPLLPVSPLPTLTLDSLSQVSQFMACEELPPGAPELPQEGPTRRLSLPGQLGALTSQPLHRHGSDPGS
row,SMILES,"hERG current change (%, negative = inhibition) at 1uM"
1,CCCCCN1C=CC=C/C1=C\C=C(C#N)C#N,-28.2%
2,O=C(CSc1nc(C2CC2)n(-c2ccccc2)n1)NCc1ccco1,-3.27%
3,C=CCn1c(SCC(=O)Nc2ccc(C(=O)OCC)cc2)nnc1-c1cccs1,12.3%
4,Cc1nn(C/C(C#N)=N\O)c(C)[n+]1N.[Cl-],11.8%
5,CCCCn1c(SCC(=O)NCc2ccco2)nc2c(sc3ccccc32)c1=O,-4.7%
6,CCOC(=O)c1ccc2c(c1)n(CCO)c(C)[n+]2CC.[I-],6.24%
7,O=C(/C=C/c1ccccc1O)c1ccc(Cl)cc1,9.95%
8,CCN1C(=O)C(CC(=O)Nc2ccc(F)cc2)N(CCCN2CCN(c3ccc(F)cc3)CC2)C1=S (stereo not shown),0.806%
9,C=CCn1c(SCC(=O)NC(=O)NCC(C)C)nnc1C1CCCCC1,13.9%
10,O=S(=O)(c1ccc(Cl)cc1)N1CCC2(CC1)OCCO2,2.73%
11,O=C1C=C(Nc2ccc(Cl)cc2)CC(c2ccco2)C1 (stereo not shown),4.78%
12,COc1ccc(CCn2c(=N)c(C(=O)N3CCN(C)CC3)cc3c(=O)n4ccccc4nc32)cc1,-2.76%
13,CCC(=O)N1CCN(c2ccc(Cl)cc2NC(=O)c2cccc([N+](=O)[O-])c2)CC1,-32%
14,O=C1C2CCCN2C(=O)N1CCCN1CCN(c2ccc([N+](=O)[O-])cc2)CC1 (stereo not shown),-63.3%
15,COc1ccc(NC(=O)CN2CCN(S(=O)(=O)c3ccc(Cl)cc3)CC2)cc1,-64.1%
16,O=C(Oc1ccc(C(=S)N2CCCCC2)cc1)c1ccccc1,7.88%
17,CCN(CC)S(=O)(=O)c1cccc(-c2nnc(SCCOc3ccccc3)o2)c1,12.4%
18,CN(Cc1ccccc1)C(=O)C1CCN(S(=O)(=O)c2ccc(-n3cnnn3)cc2)CC1,-62%
19,O=C(CN1CCN(CC(=O)Nc2ccc3c(c2)OCO3)CC1)Nc1ccc(F)cc1,-83.5%
20,Cc1ccc(NS(=O)(=O)c2cccs2)cc1S(=O)(=O)N1CCCCCC1,16.5%
21,CCOc1ccc(N(C(=O)CNS(=O)(=O)c2ccccc2)C(CC)C(=O)NCc2ccco2)cc1 (stereo not shown),4.35%
22,COc1cc(CN(C)CCc2ccccc2)ccc1OCc1ccccc1,-12.2%

row,SMILES,"hERG current change (%, negative = inhibition) at 1uM"
1,CCCCCCCCCCOC(=O)Cn1c(COc2ccc(C)cc2)[n+](C)c2ccccc21.[Cl-],-56.5%
2,COP(=O)(CC(=O)c1ccccc1)CC(=O)c1ccccc1,8.51%
3,COc1ccccc1-n1c(SC(C)C(=O)NCC2CCCO2)nc2cc(Cl)ccc2c1=O (stereo not shown),12.1%
4,CCN1CCN(CCCNC(=O)CCC(=O)N2CC(C)Oc3ccc(C)cc32)CC1 (stereo not shown),6.55%
5,COc1ccc(N2CCN(C(=O)c3cc(=O)c4cc(Cl)ccc4o3)CC2)cc1,-81.5%
6,Cc1ccsc1C(=O)C1CCCN(Cc2cnc(N)nc2)C1 (stereo not shown),4.23%
7,O=C(NNC(=S)Nc1ccccc1)c1ccc(O)cc1,15.2%
8,CCOc1ccc(Nc2nc(N)nc(CN(C)C3CCCCC3)n2)cc1,-58.2%
9,COC(=O)c1cc(Br)c(=O)n(CCc2ccc(F)cc2)c1,-3.04%
10,Cc1ccc(CN2CCN(Cc3cccc(-n4cccn4)c3)CC2CCO)cc1 (stereo not shown),-80.1%
11,Br.COc1ccc(C2=CSC3=NCCN23)cc1OC,7.66%
12,Cc1cc(NC(=O)c2cc(-c3ccccc3)on2)n(-c2ccccc2)n1,7.88%
13,COc1ccccc1OCC(O)Cn1c(=N)n(Cc2ccccc2)c2ccccc21.Cl (stereo not shown),-39.6%
14,CCN(CC(=O)Nc1c(F)cccc1F)C(=O)c1ccc2ncsc2c1,12.3%
15,CCN(C(=O)CSc1nc2cc(C(=O)OC)ccc2c(=O)n1Cc1ccco1)c1cccc(C)c1,7.87%
16,O=C(Cc1ccc(F)cc1)N1CCN(c2ccc([N+](=O)[O-])cc2)CC1,-45.8%
17,O=C(CN1CCCCCC1)NCc1ccccc1,11.8%
18,Cc1ccc(Nc2nc(N)nc(CN3CCN(Cc4ccc5c(c4)OCO5)CC3)n2)cc1,-53.4%
19,C=CCn1c(SCC(=O)N2CCN(c3ccc(F)cc3)CC2)nnc1-c1ccco1,-67%
20,Cc1cc(C(=O)NC2CCCc3c2cnn3-c2ccc(C)c(C)c2)no1 (stereo not shown),1.86%
21,Cc1cc(Cl)ccc1OCCCC(=O)N1CCN(C(=O)c2ccco2)CC1,-59.1%
